# Bioassay records (PubChem BioAssay)
# Insulin prom inh – inhibitors of insulin promoter-driven GFP, primary screen, imaging, TRM-6 cells (human fetal islet line), eGFP reporter, cell count; 0.9% of 130,000 active; inhibition, % at 2 µM; reporter expression induced with tamoxifen;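 active = inhibition above the mean plus 3 SD, with well images judged a real hit on visual review, cut at about 60% in these data, passing the limit was not always enough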
# Ins promoter up – insulin promoter activators in MIN6 cells, imaging, high-content screening, mouse beta cells. MIN6 insulin promoter-GFP reporter; hits give high values. z-score at 5 µM. 0.3% of 190,000 active. AID 1625, 2009;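 active = z-score above 3 at 5 µM with at least 500 cells counted in the well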
# Autophagy mod – autophagy modulators in MEF cells, primary screen, imaging, high-content, MEF GFP-LC3 | MEF GFP-LC3 puncta imaging; test concentration mostly 10 µM | calls only at 10 µM (by protocol) | 0.98% of 190,000 active | AID 463193, 2010;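 active = percentage of spot-positive cells more than 3 SD above its plate mean, without a fluorescence outlier flag or 80% toxicity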;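 note: spot-positive cell cutoff set from DMSO-treated cells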
# WT yeast gro inh – growth inhibition of WT strain, primary screen, mitochondrial fusion inhibitor project, WT and mutant strains, chemical genetic. mitochondrial fusion phenotypic screen. inhibition, % at 10 µM. 2.1% of 190,000 active. AID 1362, 2008; in the data active = inhibition above about 58%; tested in S. cerevisiae
# L major viab – Leishmania major promastigote growth inhibition, primary screen | Leishmania major promastigotes, resazurin fluorescence viability | inhibition, % at 10 µM | 9% of 200,000 active | AID 1063, 2008; in the data active = inhibition above about 50%;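 note: promastigotes grown with compound for 44 hours at 28 °C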
# Lmaj promast 1uM – Leishmania major promastigote growth inhibition, confirmation, 1 µM repeat of primary hits; 13% of 1,100 active; shares compounds with L major viab; inhibition, % at 1 µM; L. major promastigote growth, resazurin fluorescence, 48 h;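 active = inhibition above about 50% in both repeat tests, limit read from the data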
# Starred values were filed as active, the others as inactive; i = inactive; . = no result given. Sampled rows, rich in hits. Any-hit rate of the full collection: about 11%.
SMILES,Insulin prom inh,Ins promoter up,Autophagy mod,WT yeast gro inh,L major viab,others
O=C(c1ccc2c(c1)OCO2)C1CCCN(CC2CCCCC2)C1 (stereo not given),.,-1,i,15,91*,
CC(=NCCc1ccccc1)c1c(O)n(C)c(=O)n(C)c1=O,.,0.03,.,.,.,
CSc1ncc(CN2CCCC(C(=O)c3ccccc3SC)C2)cn1 (stereo not given),.,-0.02,.,.,.,
O=C(c1cccnc1)C1CCCN(Cc2nc(-c3cnccn3)no2)C1 (stereo not given),.,0.87,.,.,.,
O=C(c1c[nH]cc1-c1ccccc1)c1cccc2ccccc12,59,.,i,-8,-4,
CC1CN2c3ccc([N+](=O)[O-])cc3CC3(C(=O)N(C)C(=O)N(C)C3=O)C2C(C)O1 (stereo not given),.,0.18,.,.,.,
Cn1cccc1CNCCc1ccccc1F,.,0.11,i,4,98*,Lmaj promast 1uM=-17
CC1CN(c2cc([N+](=O)[O-])ccc2Cl)CC(C)N1 (stereo not given),.,-0.06,i,10,37,
CCN(C(=O)Oc1ccccc1)c1ccc(C(O)(C(=O)OC)C(F)(F)F)cc1 (stereo not given),40,0.09,i,4,99*,
Cn1c(O)c(C(=NCCN2CCCCC2)c2ccccc2Cl)c(=O)n(C)c1=O,.,-0.55,i,9,-7,
CC[n+]1c(/C=C/N(C)c2ccccc2)sc2ccc(Cl)cc21,43,.,i,-2,100*,Lmaj promast 1uM=100*
O=c1[nH]c(=O)n(Cc2ccccc2Cl)c(O)c1/C=C1/C=CC=N1,.,-0.01,i,-9,24,
Cc1ccc(NC(=O)CN2C(=O)CN=C(c3ccccc3)c3cc(Cl)ccc32)cc1,.,2.9,i,41,61*,Lmaj promast 1uM=4
CC(C)OP(=O)(OC(C)C)C(O)c1cccnc1 (stereo not given),0,0.7,i,-6,-5,
O=C(c1ccc(Cl)cc1)C1CCCN(Cc2ccc3nonc3c2)C1 (stereo not given),.,-0.98,i,56,85*,
O=C1C2CCCN2C(c2ccc(Cl)cc2)N1c1ccccn1 (stereo not given),.,0.9,i,7,-6,
CC1CCN2c3nc4ccccn4c(=O)c3CC3(C(=O)N(C)C(=O)N(C)C3=O)C2C1 (stereo not given),20,1.2,i,-6,0,
CC/C(=N\Nc1ccccc1)c1c(O)n(C)c(=O)n(C)c1=O,.,-0.69,i,23,61*,
CC(C)[C@@]1(NC(=O)[C@@H]2C[C@@H]3c4cccc5[nH]cc(c45)C[C@H]3N(C)C2)O[C@@]2(O)[C@@H]3CCCN3C(=O)[C@H](Cc3ccccc3)N2C1=O,0,.,i,-13,65*,Lmaj promast 1uM=-2
CC(C)C[C@H]1C(=O)N2CCCC2[C@]2(O)O[C@](NC(=O)[C@@H]3C=C4c5cccc6[nH]cc(c56)CC4N(C)C3)(C(C)C)C(=O)N12 (stereo not given in full),-145,.,i,4,59*,Lmaj promast 1uM=1
Cc1ccsc1C(=O)C1CCCN(Cc2ccc(-n3cccn3)cc2)C1 (stereo not given),.,-0.75,i,-15,-1,
O=C1C2CCCN2C(c2cccnc2)N1c1ccc(Cl)c(Cl)c1 (stereo not given),27,-0.26,i,5,96*,Lmaj promast 1uM=8
CCn1nc(/C=C/c2ccccc2)nc2c(=O)n(C)c(=O)nc1-2,54,-4.7,i,90*,101*,Lmaj promast 1uM=81*
CCOC(=O)c1c(C)[nH]c(C(=O)C(Cc2ccccc2)N(C)C)c1C (stereo not given),17,0.54,i,10,99*,Lmaj promast 1uM=-8
O=C1C2CCCN2C(c2ccncc2)N1c1ccc(Cl)c(Cl)c1 (stereo not given),.,-0.48,i,3,0,
COc1ccc(-c2cc(=NCCC(=O)O)c3cc(C)ccc3o2)cc1,-11,1.4,i,-6,62*,
COc1cc(CNCCc2ccc3c(c2)OCO3)cc(OC)c1OC,-54,-0.09,i,0,-1,
